Legend:
Assay in all cases: log2 ratio of Biotin-Ahx-Ub-VS probe labelling (compound/DMSO); higher = less target engagement, active = hit call of the paper (q ≤ 0.05, log2 ratio ≤ -1)
[1] = compound: CCC1N(CCc2sccc12)C(=O)CCl; conditions: treatment time: 3 h
In short: (§1)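 Compound at 50 or 200 µM, or DMSO, was applied for 3 h in triplicate to HEK293T lysate (495 µg per sample, Tris/CHAPS/IGEPAL buffer with protease inhibitors), after which Biotin-Ahx-Ub-VS was added at 0.5 µM final for 1 h. The labelled DUBs were pulled down with NeutrAvidin, digested with LysC and trypsin, and run by diaPASEF LC-MS/MS. Ratios are averaged base-two logs of compound over DMSO from median-normalised label-free quantities by unpaired t-test, counting only proteins with at least 2 unique peptides.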

[2] = compound: CN1c2ccccc2C(CS1(=O)=O)NC(=O)CCl; conditions: treatment time: 3 h
In short: as §1

[3] = compound: Cl.ClCC(=O)N1CCc2ncncc2C1; conditions: treatment time: 3 h
In short: as §1

[4] = compound: Cl.Cn1ncc2C(CCCc12)NC(=O)CCl; conditions: treatment time: 3 h
In short: as §1

[5] = compound: ClCC(=O)NC1CCOc2ccccc12; conditions: treatment time: 3 h
In short: as §1

[6] = compound: ClCC(=O)NC1CCCc2ccccc12; conditions: treatment time: 3 h
In short: (§2)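 Spectronaut label-free, global-median-normalised protein quantities underlie these values, which are average ratios of compound to vehicle from an unpaired t-test. They are reported as log2 and include only proteins identified by two or more unique peptides. Samples of HEK293T lysate (495 µg) were treated in triplicate with a compound concentration series or vehicle for 3 h, then labelled with Biotin-Ahx-Ub-VS at 0.5 µM final for 1 h before NeutrAvidin enrichment, LysC and trypsin digestion, and diaPASEF LC-MS/MS.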

[7] = compound: ClCC(=O)N[C@@H]1CCCc2ccccc12; conditions: treatment time: 3 h
In short: as §2

[8] = compound: ClCC(=O)N[C@H]1CCCc2ccccc12; conditions: treatment time: 3 h
In short: as §2

[9] = compound: CCC1N(CCc2cc(OC)c(Cl)cc12)C(=O)CCl; conditions: treatment time: 3 h
In short: as §1

[10] = compound: CCCC1N(CCc2cc(OC)c(OC)cc12)C(=O)CCl; conditions: treatment time: 3 h
In short: as §1

[11] = compound: CN(Cc1cccc(Br)c1)C(=O)CCl; conditions: treatment time: 3 h
In short: as §1

[12] = compound: CN(Cc1cccc(OCc2ccccc2C)c1)C(=O)CCl; conditions: treatment time: 3 h
In short: as §1

[13] = compound: CN(Cc1ccccc1)C(=O)CCl; conditions: treatment time: 3 h
In short: as §1

[14] = compound: COc1ccc(CN(C)C(=O)CCl)cc1; conditions: treatment time: 3 h
In short: as §1

[15] = compound: COc1cccc(CN(CCCc2ccccc2)C(=O)CCl)c1; conditions: treatment time: 3 h
In short: as §1

[16] = compound: ClCC(=O)N1CCc2cc(Cl)c(Cl)cc2C1; conditions: treatment time: 3 h
In short: as §1

[17] = compound: ClCC(=O)N1CCc2nc(ncc2C1)-c1ccccc1; conditions: treatment time: 3 h
In short: as §1

[18] = compound: ClCC(=O)N1CCc2nocc2C1; conditions: treatment time: 3 h
In short: as §1

[19] = compound: ClCC(=O)N1CCc2scc(Br)c2C1; conditions: treatment time: 3 h
In short: as §1

[20] = compound: ClCC(=O)NC(C1CCCC1)c1cccs1; conditions: compound concentration: 50uM; treatment time: 3 h
In short: as §1

Measured: log2 ratio of Biotin-Ahx-Ub-VS probe labelling

USP54 (UniProt Q70EL1)
UniProt Q70EL1, sequence (Q70EL1 whole entry): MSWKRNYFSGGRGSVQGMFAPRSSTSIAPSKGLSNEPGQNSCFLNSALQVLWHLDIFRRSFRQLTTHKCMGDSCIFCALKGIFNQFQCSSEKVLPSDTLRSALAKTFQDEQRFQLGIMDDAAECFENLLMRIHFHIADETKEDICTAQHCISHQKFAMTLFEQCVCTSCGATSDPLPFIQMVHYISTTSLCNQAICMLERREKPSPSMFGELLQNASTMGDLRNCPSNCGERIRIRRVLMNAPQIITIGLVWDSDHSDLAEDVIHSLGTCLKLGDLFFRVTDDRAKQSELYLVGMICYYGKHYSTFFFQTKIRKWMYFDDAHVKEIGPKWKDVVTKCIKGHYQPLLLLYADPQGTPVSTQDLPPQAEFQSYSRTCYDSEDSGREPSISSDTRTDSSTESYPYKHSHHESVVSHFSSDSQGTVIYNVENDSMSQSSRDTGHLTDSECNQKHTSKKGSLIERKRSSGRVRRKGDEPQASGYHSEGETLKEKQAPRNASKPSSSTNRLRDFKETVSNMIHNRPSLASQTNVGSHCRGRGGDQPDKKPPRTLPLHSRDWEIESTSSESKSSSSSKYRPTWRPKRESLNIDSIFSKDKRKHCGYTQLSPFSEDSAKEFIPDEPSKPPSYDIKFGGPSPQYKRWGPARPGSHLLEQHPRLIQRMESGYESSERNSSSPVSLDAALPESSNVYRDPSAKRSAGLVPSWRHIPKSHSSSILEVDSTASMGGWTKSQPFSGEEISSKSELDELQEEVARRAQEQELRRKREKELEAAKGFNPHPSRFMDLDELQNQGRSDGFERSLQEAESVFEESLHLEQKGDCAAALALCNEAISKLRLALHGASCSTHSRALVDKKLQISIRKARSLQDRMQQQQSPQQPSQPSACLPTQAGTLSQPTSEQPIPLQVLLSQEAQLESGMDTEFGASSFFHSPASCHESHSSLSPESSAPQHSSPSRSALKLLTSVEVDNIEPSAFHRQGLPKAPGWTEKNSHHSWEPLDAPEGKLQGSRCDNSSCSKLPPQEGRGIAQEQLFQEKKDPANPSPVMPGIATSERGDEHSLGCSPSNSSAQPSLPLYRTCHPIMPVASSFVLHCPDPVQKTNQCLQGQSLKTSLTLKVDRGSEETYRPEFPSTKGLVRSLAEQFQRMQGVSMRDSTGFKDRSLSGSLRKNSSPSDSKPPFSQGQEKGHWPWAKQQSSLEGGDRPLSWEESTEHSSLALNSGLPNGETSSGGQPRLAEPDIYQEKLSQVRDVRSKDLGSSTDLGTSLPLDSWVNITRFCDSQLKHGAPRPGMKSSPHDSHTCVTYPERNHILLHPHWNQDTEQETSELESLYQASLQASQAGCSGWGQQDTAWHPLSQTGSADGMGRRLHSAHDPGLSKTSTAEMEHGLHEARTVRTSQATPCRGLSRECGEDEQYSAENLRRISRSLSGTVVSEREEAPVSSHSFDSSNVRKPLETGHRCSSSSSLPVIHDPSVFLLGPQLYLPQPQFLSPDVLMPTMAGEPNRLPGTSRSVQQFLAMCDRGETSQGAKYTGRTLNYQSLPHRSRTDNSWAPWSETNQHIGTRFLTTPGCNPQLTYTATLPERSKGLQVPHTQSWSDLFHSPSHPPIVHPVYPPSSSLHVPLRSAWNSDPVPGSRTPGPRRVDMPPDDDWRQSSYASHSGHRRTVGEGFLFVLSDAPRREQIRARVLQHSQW
inactive: [1]; compound concentration: 50uM 0.403 | [1]; compound concentration: 200uM -0.685 | [2]; compound concentration: 50uM 0.55 | [2]; compound concentration: 200uM -0.727 | [3]; compound concentration: 50uM 0.0984 | [4]; compound concentration: 50uM 0.166 | [5]; compound concentration: 50uM -0.806 | [5]; compound concentration: 200uM -0.859 | [6]; compound concentration: 0.78uM -0.349 | [6]; compound concentration: 1.56uM -0.87 | [6]; compound concentration: 3.13uM -0.672 | [6]; compound concentration: 25uM -0.646 | [6]; compound concentration: 50uM -0.519 | [6]; compound concentration: 100uM -0.598 | [6]; compound concentration: 200uM -0.947 | [7]; compound concentration: 0.78uM 0.232 | [7]; compound concentration: 1.56uM -0.0979 | [7]; compound concentration: 3.13uM -0.457 | [7]; compound concentration: 6.25uM -0.449 | [7]; compound concentration: 12.5uM -0.888 | [7]; compound concentration: 25uM 0.0566 | [7]; compound concentration: 50uM -0.582 | [7]; compound concentration: 100uM -0.163 | [7]; compound concentration: 200uM -0.256 | [8]; compound concentration: 0.78uM 0.15 | [8]; compound concentration: 3.13uM -0.564 | [8]; compound concentration: 6.25uM -0.753 | [8]; compound concentration: 12.5uM -0.0765 | [8]; compound concentration: 25uM -0.601 | [8]; compound concentration: 50uM -0.182 | [8]; compound concentration: 100uM 0.38 | [8]; compound concentration: 200uM -0.201 | [9]; compound concentration: 50uM -0.125 | [9]; compound concentration: 200uM -0.766 | [10]; compound concentration: 50uM -0.559 | [11]; compound concentration: 50uM 0.085 | [11]; compound concentration: 200uM -0.845 | [12]; compound concentration: 200uM -0.985 | [13]; compound concentration: 50uM -0.885 | [13]; compound concentration: 200uM -0.551 | [14]; compound concentration: 50uM -0.773 | [15]; compound concentration: 50uM -0.358 | [16]; compound concentration: 50uM -0.895 | [17]; compound concentration: 50uM -0.823 | [18]; compound concentration: 50uM -0.519 | [19]; compound concentration: 50uM -0.124 | [20] 0.0591
active: [3]; compound concentration: 200uM -1.09 | [4]; compound concentration: 200uM -2.4 | [6]; compound concentration: 6.25uM -1.2 | [6]; compound concentration: 12.5uM -1.06 | [8]; compound concentration: 1.56uM -1.07 | [10]; compound concentration: 200uM -2.42 | [12]; compound concentration: 50uM -1.29 | [14]; compound concentration: 200uM -2.33 | [15]; compound concentration: 200uM -2.68 | [16]; compound concentration: 200uM -2.65 | [17]; compound concentration: 200uM -2.39 | [18]; compound concentration: 200uM -1.77 | [19]; compound concentration: 200uM -2.07
